According to PubChem BioAssay (NCATS):
Inconclusive results are not listed. Active and inactive are the calls of the source. Calls come from the whole dose curve; as a rule, active = well fitted inhibition curve with a large enough effect; inconclusive = small, poorly fitted or top-dose-only effect; inactive = flat fitted curve, though single readings scatter.

Tests used:
Experiment in all cases: qHTS profiling for inhibitors of Plasmodium falciparum proliferation (AID 504749); note: nearly all actives have a fitted effect of over 60% in size
Details in all cases: P. falciparum in erythrocytes, SYBR Green DNA, 72 h; series mostly up to 28.7 µM
[1] = tested on: CP297
Method in brief: (§1)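 Each compound contacts P. falciparum-infected red blood cells for 72 h at 37 C; lysis buffer (Tris, EDTA, saponin, Triton X, SYBR Green I) is added and fluorescence measured next morning; values normalized to controls.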

[2] = tested on: CP305
Method in brief: as §1

[3] = tested on: CP315
Method in brief: as §1

[4] = tested on: CP325
Method in brief: as §1

[5] = tested on: CP329
Method in brief: as §1

[6] = tested on: CP335
Method in brief: as §1

[7] = tested on: DFO2036
Method in brief: as §1

[8] = tested on: DIV14
Method in brief: as §1

[9] = tested on: DIV17
Method in brief: as §1

[10] = tested on: DIV30
Method in brief: as §1

[11] = tested on: Dd2
Method in brief: as §1

[12] = tested on: ECU
Method in brief: as §1

[13] = tested on: FAB9
Method in brief: as §1

[14] = tested on: GB4
Method in brief: as §1

[15] = tested on: HB3
Method in brief: as §1

[16] = tested on: ICS
Method in brief: as §1

[17] = tested on: JCK
Method in brief: as §1

[18] = tested on: N140
Method in brief: as §1

[19] = tested on: P93_24
Method in brief: as §1

[20] = tested on: P94_40
Method in brief: as §1

Measured: Potency

CNC(=O)OCc1cccc(COC(=O)NC)n1
inactive: all assays above

OC[C@H]1O[C@@H]2O[C@H]3[C@H](O)[C@@H](O)[C@@H](O[C@H]4[C@H](O)[C@@H](O)[C@@H](O[C@H]5[C@H](O)[C@@H](O)[C@@H](O[C@H]6[C@H](O)[C@@H](O)[C@@H](O[C@H]7[C@H](O)[C@@H](O)[C@@H](O[C@H]1[C@H](O)[C@H]2O)O[C@@H]7CO)O[C@@H]6CO)O[C@@H]5CO)O[C@@H]4CO)O[C@@H]3CO
inactive: all assays above

O=S(=O)(O)CC(S)CS (stereo not given)
inactive: all assays above

c1ccc(-n2cnnn2)cc1
inactive: all assays above

C=CCCCCCCCCC(=O)OC
inactive: all assays above

CN(CCO)CC(O)Cn1cnc2c1c(=O)n(C)c(=O)n2C (stereo not given) (tested in a mixture with another compound)
inactive: all assays above

CC1(C)S[C@@H]2[C@H](NC(=O)C3(N)CCCCC3)C(=O)N2[C@H]1C(=O)O
inactive: all assays above

CC(=O)N[C@@H]1C(O[C@H]2O[C@H](C(=O)O)C(O)[C@H](O)[C@H]2O)[C@H](O)[C@@H](CO)O[C@H]1O[C@@H]1C(C(=O)O)O[C@@H](O[C@H]2[C@H](O)[C@@H](CO)OC(O)[C@@H]2NC(C)=O)[C@H](O)[C@H]1O (stereo not given in full)
inactive: all assays above

CCCCCCOC(=O)c1cccnc1
inactive: all assays above

O=C(O)c1ccc(OCCn2ccnc2)cc1
inactive: all assays above

O=c1[nH]c(=O)n([C@H]2C[C@H](O)[C@@H](CO)O2)cc1/C=C/Br
inactive: all assays above

CC(C)Cc1ccc([C@@H](C)C(=O)NS(C)(=O)=O)cc1
inactive: all assays above

Nc1nc(=O)n([C@@H]2CS[C@H](CO)O2)cc1F
inactive: all assays above

O=[n+]1ccn([O-])c2ccccc21
inactive: all assays above

CC1=CC(=O)NS(=O)(=O)O1
inactive: all assays above

Cc1ncc(C[n+]2csc(CCOP(=O)(O)O)c2C)c(N)n1
inactive: all assays above

OCC1(CO)COC(C(Cl)(Cl)Cl)OC1
inactive: all assays above

OC[C@H]1O[C@@](CO)(O[C@H]2O[C@H](CO)[C@@H](O)[C@H](O)[C@H]2O)[C@@H](O)[C@@H]1O
inactive: all assays above

CC1=CCC2CC1C2(C)C (stereo not given)
inactive: all assays above

Cc1c(Cl)cccc1Nc1ncccc1C(=O)O
inactive: all assays above

CC(CC=O)CCCC(C)(C)O (stereo not given)
inactive: all assays above

O=P(O)(O)OC[C@H](O)CO
inactive: all assays above

CCCOC(=O)c1ccccc1O
inactive: all assays above

C[C@H](N)C(=O)N[C@@H](C)P(=O)(O)O
inactive: all assays above

Cc1ccc(S(=O)(=O)NCl)cc1
inactive: all assays above

O=C(O)Cc1cc(I)c(Oc2ccc(O)c(I)c2)c(I)c1
inactive: all assays above

Cc1ccccn1
inactive: all assays above
